An excerpt weighted towards active compounds, which were near 3.5% of everything screened.
TEAD-YAP block – TEAD-YAP interaction inhibition; HEK-TIYL cells, TEAD-Gal4/YAP UAS-luciferase luminescence; inhibition, % at 9.12 µM; 640,000 tested, 1.4% active; AID 1259422; in the data active = inhibition above about 32%;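 note: 0% = median of test compound wells and 100% = reference inhibitor wells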
MITF inh – inhibitors of human MITF; inhibition, % at 2.6 µM; O75030; 650,000 tested, 0.91% active; AlphaScreen MITF homodimerization, bead proximity signal; AID 1259374; in the data active = inhibition above about 50%;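 note: 0% = vehicle wells with protein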
Target sequence (O75030 whole entry, looked up): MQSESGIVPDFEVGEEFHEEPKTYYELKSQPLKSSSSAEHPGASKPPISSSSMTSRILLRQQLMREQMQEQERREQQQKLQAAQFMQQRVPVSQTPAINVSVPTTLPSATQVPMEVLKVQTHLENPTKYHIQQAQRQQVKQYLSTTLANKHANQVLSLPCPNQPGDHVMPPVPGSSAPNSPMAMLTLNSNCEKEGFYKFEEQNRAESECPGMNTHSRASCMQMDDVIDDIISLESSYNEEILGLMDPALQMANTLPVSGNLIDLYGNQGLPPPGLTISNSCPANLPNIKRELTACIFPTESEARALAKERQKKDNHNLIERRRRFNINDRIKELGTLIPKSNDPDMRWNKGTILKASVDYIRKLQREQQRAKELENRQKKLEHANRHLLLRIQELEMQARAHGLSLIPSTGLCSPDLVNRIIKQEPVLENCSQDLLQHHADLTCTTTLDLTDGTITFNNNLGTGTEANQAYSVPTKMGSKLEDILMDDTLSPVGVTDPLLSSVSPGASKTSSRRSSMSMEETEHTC
FBW7 act – human FBW7 E3 ligase activation, primary screen; Q969H0; AlphaScreen FBW7–phospho-cyclin E peptide binding, activator screen; normalized activity (activation), % at 26.1 µM; 650,000 tested, 0.13% active; AID 1259310; in the data active = normalized activity above about 1.9%;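 note: purified mutant Fbw7 with reduced substrate affinity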
GPR151 ag – activators of human GPR151. Q8TDV0. 650,000 tested, 1% active. PathHunter beta-arrestin GPR151 cells, luminescence. activation, % at 11.2 µM; in the data active = activation above about 4.9%;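 note: 0% = median of compound wells and 100% = cells with positive control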
GPR151 conf act – human GPR151 activation, confirmation screen. GPR151 PathHunter beta-arrestin cells, luminescence, 90 min; % of EA-reagent control over plate median. AID 1508609. 6,700 tested, under 10 active. activation, % at 11.2 µM. shares compounds with GPR151 ag;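 active = mean percent activation across replicates above the confirmation screen cutoff of 4.91%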
GPR119 ag – GPR119 activation, counter-screen for GPR151 activators; shares compounds with GPR151 ag; GPR119 PathHunter beta-arrestin cells, luminescence, 90 min; 0 = compound-well median, 100 = enzyme-acceptor control; activation, % at 11.2 µM; 6,700 tested, 0.3% active;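 active = mean percent activation in the counterscreen above 29.09%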;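 note: counterscreen on off-target GPR119 to flag nonselective hits from the GPR151 activator screen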
Active calls of the source: *; x = not tested or not shown.

SMILES	TEAD-YAP block	MITF inh	FBW7 act	GPR151 ag	GPR151 conf act	GPR119 ag
O=C(COc1ccccc1Cl)Oc1ccc2c3c(c(=O)oc2c1)CCC3	-2.1	13.8	0.2	-0.5	x	x
COc1ccc(C2CC(=O)C3=C(C2)Nc2ccccc2NC3c2ccsc2)cc1 (stereo unspecified)	11.7	7.5	0.7	-0.9	x	x
CCNc1nc(NCCc2ccc(O)cc2)c2ncn(-c3ccsc3)c2n1	16.6	9.8	0.2	0.0	x	x
COc1cccc(CC2(CO)CCN(C(=O)Cn3cnnn3)CC2)c1	4.0	11.1	0.2	-1.9	x	x
COc1ccc2[nH]c(C)c(Br)c(=O)c2c1	5.9	-2.9	0.0	6.4*	0.0	5.3
CC1CCc2c(sc3nc(C(C)C)nc(SCC(N)=O)c23)C1 (stereo unspecified)	1.5	3.1	0.0	0.2	x	x
O=C(O)c1c(Br)sc(-c2ccccc2)c1-c1ccccc1	-11.3	-1.4	0.0	7.1*	0.2	-1.6
O=C(O)c1ccc(-c2cnc3ccc(NCCCO)nn23)cc1	0.1	11.9	0.2	-0.4	x	x
CCC(CC)NC(=O)COC(=O)c1cc(OC)c(OC)cc1[N+](=O)[O-]	5.1	-5.9	-0.1	5.0*	0.0	2.5
O=C1CCCC2=C1C(c1cccs1)N(C(=O)c1ccccc1)c1ccccc1N2 (stereo unspecified)	3.5	2.5	-0.1	-0.5	x	x
CCCSc1nc2sc3c(c2c(=O)n1-c1ccc(C)cc1)CCC3	-6.0	-0.3	0.3	-0.8	x	x
CCCCNC(=O)C1Cc2ccccc2CN1S(=O)(=O)c1cccs1 (stereo unspecified)	10.7	-0.8	0.2	5.7*	0.2	-5.3
COc1ccc(NC(=O)CSc2nc3ccccc3nc2Cc2ccccc2OC)cc1Cl	10.8	-11.8	0.4	-0.8	x	x
COCCCNC(=S)N1CCCC(c2nc3ccccc3[nH]2)C1 (stereo unspecified)	-6.6	8.9	-0.1	0.6	x	x
CCN(CC)c1nc(NCCCN2CCCC2=O)nc(NC2CC2)n1	-7.0	-1.0	0.2	5.1*	-0.3	-3.6
CNC(=O)C(=O)NCC(c1ccco1)S(=O)(=O)c1ccc(Cl)cc1 (stereo unspecified)	17.8	10.8	0.5	5.2*	-0.9	-7.2
Cc1nnc2c(N3CCN(c4ccccn4)CC3)nc3ccccc3n12	1.3	-6.2	-0.1	6.2*	0.0	-2.0
CC(=O)Cn1c(=O)c2c(nc3n(-c4ccccc4)c(C)c(C)n23)n(C)c1=O	7.8	11.4	-0.1	11.1*	0.0	4.4
COc1cc(/C=C2/C(=O)NN(c3ccc(C)c(C)c3)C2=O)cc(Cl)c1O	0.0	11.7	0.1	3.4	x	x
CCN(CC)c1ccc(/C=C2/C(=O)NC(=O)N(Cc3ccc(F)cc3)C2=O)cc1	6.4	2.8	-0.8	10.7*	0.6	-0.5
CC(C(=O)OCC(=O)Nc1ccc(SC(F)F)cc1)N1C(=O)c2ccccc2C1=O (stereo unspecified)	-4.0	-0.2	0.0	5.8*	-0.1	-8.8
CCOc1ccc(-c2n[nH]c(C)c2Oc2ccc(F)cc2)c(O)c1	1.2	-4.0	-0.1	4.9*	0.4	-10.3
O=C(Cn1nnnc1CN1CCCCCC1)N1CCCCC1c1cccnc1 (stereo unspecified)	5.5	9.2	0.2	5.7*	1.0	10.1
C/C(=N\NS(=O)(=O)c1ccc(C)cc1)c1c(O)c2ccccc2oc1=O	2.5	13.5	0.3	-0.5	x	x
CCOC(=O)C1=C(O)/C(=C/c2ccc(N(C)C)cc2)N=C1C	-2.0	14.9	-0.3	12.2*	-0.4	-4.7
SMILES	TEAD-YAP block	MITF inh	FBW7 act	GPR151 ag	GPR151 conf act	GPR119 ag
CSCCC(C)N1CCC(Oc2ccc(C(=O)NCc3ccncc3)cc2)CC1 (stereo unspecified)	5.7	6.2	0.0	5.0*	-0.9	6.9
COc1cn(CC(=O)Nc2cc(C)cc(C)c2)c(CSc2nccc(C)n2)cc1=O	1.2	-1.2	0.0	14.7*	-0.6	-3.6
O=C(c1c(F)cccc1Cl)N(c1ccc(F)cc1)C1C=CS(=O)(=O)C1 (stereo unspecified)	5.4	1.0	0.0	7.2*	-0.1	6.2
CCOC(=O)c1ccc(-n2c(C)nc(=O)c(-c3ccccc3)c2C)cc1	-2.6	-2.9	-0.1	7.8*	-0.5	11.6
NC(=O)CCN(CCC(N)=O)S(=O)(=O)c1ccccc1	-1.8	13.8	0.4	6.6*	-1.2	-4.4
COc1ccc(C(=O)C2CCCN(Cc3ccc(N4CCNC4=O)cc3)C2)cc1OC (stereo unspecified)	-4.1	14.8	0.0	0.3	x	x
Cc1ccc(C(=O)NCc2cccnc2)c(NCc2cccnc2)n1	7.8	6.6	1.0	-0.3	x	x
CC(=O)Nc1ccc(S(=O)(=O)Nc2ccc(C(F)(F)F)cc2[N+](=O)[O-])cc1	9.2	5.7	-0.1	7.8*	1.1	15.4
CC(=O)Nc1ccc(NC(=O)c2cccc(-c3ccc(C(N)=O)cc3)n2)cc1	5.2	5.2	-0.2	12.6*	0.3	-6.4
O=C(NC1CCCCC1)c1ccc(-n2cccc2)cc1	-44.0	18.7	-0.1	5.8*	0.4	-3.0
CC1(Cc2ccccc2)C(=O)Nc2ccc(-c3cccnc3)cc21 (stereo unspecified)	18.1	8.2	0.0	0.1	x	x
O=C(c1ccc(Cl)c(Cl)c1)N1CCN(Cc2ccccc2)CC1	-7.7	25.4	0.1	0.2	x	x
CC(CCc1ccccc1)NC(=O)Cn1nc(Cc2ccncc2)c2ccccc2c1=O (stereo unspecified)	-3.1	19.8	0.3	5.8*	2.3	4.4
Nc1ccc2c(c1)S(=O)(=O)c1cc(N)ccc1O2	-59.2	2.7	-0.1	7.4*	0.3	-5.9
CS(=O)(=O)N(CC(=O)NC1CC1)c1ccc(F)c(Cl)c1	1.0	-4.6	0.0	5.6*	1.4	16.3
COc1cc(C(=O)Nc2ccc(O)cc2C)cc(OC)c1OC	-0.7	12.0	0.1	-0.6	x	x
CCOC(=O)CNC(=O)/C(=C/c1ccccc1[N+](=O)[O-])NC(=O)c1ccccc1	0.0	-19.3	0.1	-2.0	x	x
CC(Oc1cccc(Br)c1)C(=O)Nc1ccc2c(c1)OCO2 (stereo unspecified)	-0.4	9.2	0.0	5.4*	-0.3	0.3
COC(=O)c1cc2c(cc1NC(=O)NCc1noc3ccccc13)OCO2	11.0	9.0	0.0	9.2*	0.6	-3.4
O=c1c2ccccc2ncn1CCCOc1ccccc1[N+](=O)[O-]	-84.5	1.4	0.0	4.9*	1.0	-1.7
CC(=O)c1ccc(NC(=O)COC(=O)c2ccc3c(c2)nc(C)n3-c2ccccc2)cc1	-11.3	16.1	0.1	7.1*	1.7	12.4
Cc1nc(-c2ccc(S(=O)(=O)N3CCOCC3)cc2)cs1	0.5	3.8	0.0	8.6*	0.3	2.2
